Only some compounds are listed: those with a hit (about 4% of all), similar ones and a draw of the others.
Shn3 3UTR inh = Schnurri-3 reporter inhibition in Clone20 osteoblasts | Clone20 osteoblast Shn3 3'UTR firefly luciferase, 24 h | AID 588674 | inhibition, % at 12.5 µM | 360,000 compounds, 0.52% hits;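 active = mean inhibition of at least 75% with every replicate also reaching 75%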;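 also: 0% = median of neutral control wells and 100% = pilot-screen positive control compound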
CSC inhib = cancer stem cell inhibition; cancer stem cell-like cells viability, luminescence; inhibition, % at 7.5 µM; 300,000 compounds, 1.1% hits; AID 2717; in the data active = inhibition above about 75%; tested in HMLE shEcad cells
Beta apoptosis = blocks beta cell apoptosis; protection from apoptosis, % (concentration not given with the values); 300,000 compounds, 0.8% hits; INS-1E cytokine-induced death, ATP luminescence, 48 h; percent of positive-control rescue, neutral wells zero;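 active = Every replicate reaches about 75%, or at least half do and their mean reaches it too, limit read from the data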;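 also: 0% = cytokine-treated negative control wells and 100% = positive control rescue; higher means more ATP so stronger rescue from cytokine killing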
PAX8 inh HTS = lowers PAX8-driven luciferase in RMG-I cells; RMG-I TPO-luciferase reporter, SteadyGlo, 24 h; inhibition, % at 12.6 µM; 360,000 compounds, 1.2% hits; AID 652154;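 active = mean replicate inhibition at least 60% with every replicate also reaching 60%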;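 also: luciferase light reporting Pax8 driven TPO promoter activity; plate controls were median of neutral control wells for no effect and mitoxantrone controls for full effect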
Gli-Sufu antag = Gli-Sufu pathway antagonism. inhibition, % at 5 µM. Sufu-KO-LIGHT fibroblasts, Gli luciferase reporter luminescence. AID 588413. 340,000 compounds, 0.74% hits;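 active = inhibition above about 55%, limit read from the data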;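 also: 0% = DMSO-treated cells and 100% = wells with medium but no cells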
Mdm2-MdmX inh = inhibitors of human Mdm2/MdmX interaction | inhibition, % at 8 µM | O15151+Q00987 | SaOS-2 split-luciferase Mdm2/MdmX complementation, luminescence | 330,000 compounds, 3% hits;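 active = inhibition of at least 50% at 8 µM in the primary screen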
* hit, by the source's call; · = not tested or not shown.

SMILES	Shn3 3UTR inh	CSC inhib	Beta apoptosis	PAX8 inh HTS	Gli-Sufu antag	Mdm2-MdmX inh
O=C(OC1CCN(CCCl)CC1)C(c1ccccc1)c1ccccc1	93*	5	-5	-11	-3	23
CCCCCc1cc(O)c2c3c(c(=O)oc2c1)CN(C)CC3	-4	84*	10	-1	-6	27
COC(=O)C1=C(c2ccc(F)cc2OCc2ccccc2)C[C@@H]2CC[C@H]1N2C(=O)NCc1ccc(N(C)C)cc1	4	18	-5	9	14	45
COC(=O)C1=C(c2cccc(C#N)c2)C[C@@H]2CC[C@H]1N2C(=O)NC1Cc2ccccc2C1	-11	84*	2	-20	8	-2
CCCCCn1c(=O)c(C(=O)Nc2nc3ccccc3[nH]2)c(O)c2ccccc21	-3	8	80*	-1	-1	21
Oc1c(Br)cc(Br)cc1Oc1ccc(Br)cc1Br	·	108*	9	·	·	·
COC(=O)C12OCC34C(CC5C(C)=C(O)C(=O)CC5(C)C3C(O)C1O)OC(=O)C(OC(=O)/C=C(\C)C(C)C)C24 (stereo unspecified)	99*	·	·	96*	88*	·
CCOC(=O)c1c(NC(=O)C(c2ccccc2)c2ccccc2)sc2c1C1CCN2CC1	17	82*	52	·	6	44
COC(=O)[C@H]1[C@H](CO)[C@H]2Cn3c(ccc(-c4ccccc4F)c3=O)[C@@H]1N2C(=O)C1CC1	·	·	·	1	·	·
NC(=S)c1cn(C2OC(CO)C(O)C2O)c2ncnc(N)c12 (stereo unspecified)	97*	56	47	108*	-49	·
CCCN1[C@@H]2c3ccc(-c4ccccc4)c(=O)n3C[C@H]1[C@H](CO)[C@H]2C(=O)OC	·	·	·	3	·	·
CCN(CC)c1ccc(C=C2C(=O)N(C)C(=S)N(C)C2=O)o1	-39	3	4	78*	-14	-18
O=C(Cc1ccccn1)N1CCCCN2[C@H](CO)[C@@H](c3ccc(-c4ccccc4)cc3)[C@@H]2C1	·	·	·	-9	·	·
CC(=O)OC(C)(C)/C=C/C(=O)[C@](C)(O)[C@H]1[C@H](O)C[C@@]2(C)[C@@H]3CC=C4[C@H](C[C@H](O)C(=O)C4(C)C)[C@]3(C)C(=O)C[C@]12C	98*	·	·	·	88*	·
CCCCn1nnnc1C(CCc1ccccc1)N1CCC(n2c(=O)[nH]c3ccccc32)CC1 (stereo unspecified)	18	·	·	81*	·	·
O=C(Cc1ccncc1)N1CCCCN2[C@H](CO)[C@H](c3ccc(C#CC4(O)CCCC4)cc3)[C@@H]2C1	·	·	·	12	·	·
CCOC(=O)C(O)(c1ccc(NC(=S)NC(=O)c2ccc(Cl)cc2Cl)cc1)C(F)(F)F (stereo unspecified)	23	·	·	-6	3	27
O=C(c1ccc(Cl)cc1)C1CCCN(Cc2cccc3ncccc23)C1 (stereo unspecified)	86*	8	2	21	25	27
CCC(c1nnnn1Cc1ccccc1)N1CCC(n2c(=O)[nH]c3ccccc32)CC1 (stereo unspecified)	32	·	·	88*	·	·
CCc1nc2ccc(Br)cc2c(=O)n1-c1ccccc1C(F)(F)F	-16	-1	2	18	8	0
O=C(Cc1ccccc1)N1CCCCN2[C@H](CO)[C@@H](c3ccc(-c4ccccc4)cc3)[C@@H]2C1	·	·	·	-7	·	·
CCC(c1nnnn1-c1ccc(OC)cc1)N1CCC(n2c(=O)[nH]c3ccccc32)CC1 (stereo unspecified)	9	·	·	8	·	·
O=C(Cc1cccnc1)N1CCCCN2[C@H](CO)[C@@H](c3ccc(C#CC4(O)CCCC4)cc3)[C@@H]2C1	·	·	·	-1	·	·
COc1cc2c(c(OC)c1OC)-c1ccc(SC)c(=O)cc1C(NC(C)=O)CC2 (stereo unspecified)	-18	·	·	83*	46	·
O=C(Cc1ccccc1)N1CC2(C1)[C@H](c1ccccc1)[C@H](CO)N2Cc1cccc(Cl)c1	·	·	·	29	·	·
SMILES	Shn3 3UTR inh	CSC inhib	Beta apoptosis	PAX8 inh HTS	Gli-Sufu antag	Mdm2-MdmX inh
CCN1[C@@H]2Cn3c(ccc(-c4cccc(OC)c4)c3=O)[C@H]1[C@@H](C(=O)OC)[C@@H]2CO	·	·	·	3	·	·
CCOC(=O)[C@]12Cc3cc(C)ccc3[C@H]1N(C1CCCCC1)C(=O)c1cc(OC)ccc12	·	·	·	104*	·	·
O=C(Cc1cccnc1)N1CCCCN2[C@@H](CO)[C@H](c3ccc(C#CC4(O)CCCC4)cc3)[C@@H]2C1	·	·	·	-7	·	·
COc1ccc(C#Cc2ccc([C@H]3[C@@H](CO)N4CCCCN(C(=O)Cc5ccncc5)C[C@@H]34)cc2)cc1	·	·	·	-21	·	·
COc1ccc(C#Cc2ccc([C@@H]3[C@@H](CO)N4CCCCN(C(=O)Cc5cccnc5)C[C@@H]34)cc2)cc1	·	·	·	-30	·	·
CC1CCCN(c2ccc(C(=O)N3CCC4(CC3)OCCO4)cc2[N+](=O)[O-])C1 (stereo unspecified)	-13	116*	-27	-12	-2	0
COc1ccc(C#Cc2ccc([C@H]3[C@@H](CO)N4CCCCN(C(=O)Cc5cccnc5)C[C@H]34)cc2)cc1	·	·	·	-4	·	·
Clc1ccc(COC(Cn2ccnc2)c2ccc(Cl)cc2Cl)c(Cl)c1 (stereo unspecified)	48	102*	11	3	2	13
COC(=O)C1=C(c2ccc(OCc3ccccc3)cc2)C[C@@H]2CC[C@H]1N2C(=O)NCCc1ccc(F)cc1	61	·	·	7	·	·
Cc1ccc(-c2cc(-c3ccccc3)cc(-c3ccccc3)[n+]2-c2ccccc2C(=O)O)cc1	-18	-3	31	77*	-12	27
CCC(C)C(NC(=O)CCCNC(=O)CCC(=O)OC1O[C@H]2OC3(C)CC[C@H]4[C@H](C)CCC(C1C)C24OO3)C(=O)O (stereo partly specified)	87*	6	27	74*	·	21

High-throughput results from PubChem.
